IMPase inh – qHTS Assay for Identifying the Cell-Membrane Permeable IMPase Inhibitors; CHO-M1 cells, IP1 accumulation, HTRF TR-FRET ratio; inhibition (IP1 accumulation), % at 46.1 µM; 120,000 tested, under 10 active; active = well fitted curve in the direction sought with a large enough effect in the signal ratio, not every such curve was filed as active; inconclusive = small, poorly fitted or top-dose-only effect, or a change in a side signal; inactive = no such curve, though single readings can be large or run the other way; the % refers to the signal ratio;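 note: cells stimulated with carbachol in lithium chloride buffer; plate controls were DMSO basal wells for no effect and reference inhibitor wells for full effect; higher means more IMPase inhibition seen as more IP1 and lower FRET ratio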
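Seeded CHO-M1 cells were dosed with compound at up to 46 uM, stimulated with carbachol for 30 min, then lysed in IP-One detection reagents. Higher IP1 lowers the TR-FRET signal.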
HTT cytoprotect – qHTS Multiplex Assay to Identify Dual Action Probes in a Cell Model of Huntington: Cytoprotection (ATP); PC12 HTT-Q103 induced, cytoprotection, ATP luminescence, 40 h; actives 0.14% (n = 230,000); Potency, µM (top dose mostly 56.4 µM), without a hit: cytoprotection (ATP increase), actives largely listed as activators; AID 1471, 2008; note: potency is the fitted concentration of half-maximal effect; % of control where 0% means no effect; nearly all actives have a fitted effect of over 45% in size
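Stable PC12 Q103-GFP cells in serum-supplemented, phenol red-free DMEM; induction by tebufenozide at 100 nM final; compound dose series; cell viability quantified luminescently from ATP.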
HttQ103 aggreg – qHTS Multiplex Assay to Identify Dual Action Probes in a Cell Model of Huntington: Aggregate Formation (GFP). PC12 HttQ103-GFP aggregates, Acumen cytometry, 40 h. AID 1688, 2009. actives 1.1% (n = 220,000). Potency, µM (doses to about 46.1 µM), without a hit: top-dose activity change, negative = inhibition, usual class: inhibitors; note: potency is the fitted concentration of half-maximal effect; % is set by controls: 0 for no effect and ±100 for the full control effect; nearly all actives have a fitted effect of over 60% in size
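Read-out: GFP aggregate count by laser scanning cytometer (488 nm excitation, 500-530 nm emission, 1–25 µm objects >6 SD above background). Cells: PC12, inducible HTTex1-Q103-GFP, 100 nM tebufenozide; compounds titrated.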
NPSR antagonist – qHTS Assay for Antagonists of the Neuropeptide S Receptor: cAMP Signal Transduction. Q6W5P4. CHO-NPSR cells, cAMP TR-FRET, antagonist mode. Potency, µM (doses to about 38.3 µM), inactives show top-dose activity change, negative = inhibition, usual class: inhibitors. actives 1% (n = 220,000); note: potency is the fitted concentration of half-maximal effect; % is set by controls: 0 for no effect and ±100 for the full control effect; nearly all actives have a fitted effect of over 50% in size
ALOX12 inhib – qHTS Assay for Inhibitors of 12-hLO (12-human lipoxygenase) | Polyunsaturated fatty acid lipoxygenase ALOX12 (Homo sapiens), P18054 | purified 12-hLO, xylenol orange hydroperoxide absorbance | Potency, µM (series often up to 57.1 µM), for the others: at the highest dose activity change, negative = inhibition, actives largely listed as inhibitors | actives 0.12% (n = 150,000) | AID 1452, 2008; note: potency is the fitted concentration of half-maximal effect; % is set by controls: 0 for no effect and ±100 for the full control effect; nearly all actives have a fitted effect of over 55% in size
Target sequence (P18054 whole entry, looked up): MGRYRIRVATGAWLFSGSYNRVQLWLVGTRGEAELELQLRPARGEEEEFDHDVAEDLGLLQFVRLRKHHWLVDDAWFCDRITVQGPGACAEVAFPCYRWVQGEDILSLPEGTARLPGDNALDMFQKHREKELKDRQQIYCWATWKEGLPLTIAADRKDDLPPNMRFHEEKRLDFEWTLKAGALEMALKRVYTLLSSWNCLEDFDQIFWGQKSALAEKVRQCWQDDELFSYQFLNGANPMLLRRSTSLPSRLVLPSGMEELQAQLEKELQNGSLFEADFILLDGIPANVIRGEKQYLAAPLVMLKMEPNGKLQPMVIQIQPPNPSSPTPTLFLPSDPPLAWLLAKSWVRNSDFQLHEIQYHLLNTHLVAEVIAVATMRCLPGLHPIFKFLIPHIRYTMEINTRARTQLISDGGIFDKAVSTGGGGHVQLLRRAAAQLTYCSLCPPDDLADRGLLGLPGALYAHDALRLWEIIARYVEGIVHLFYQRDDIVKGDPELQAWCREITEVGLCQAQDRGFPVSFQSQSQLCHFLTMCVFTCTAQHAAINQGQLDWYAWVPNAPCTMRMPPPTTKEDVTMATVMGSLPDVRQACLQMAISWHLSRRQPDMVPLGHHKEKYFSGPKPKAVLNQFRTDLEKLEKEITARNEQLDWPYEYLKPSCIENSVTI
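Xylenol orange chromogenic assay: hydroperoxide from 12hLO oxidises Fe(II), giving red-shifted Fe(III)-XO absorbance. Conditions: 150 nM enzyme, 40 uM arachidonic acid, 25 mM Hepes pH 7.0, 0.01% Triton X-100, 30 min, room temperature.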
PNC inhibitor – High Content Assay for Compounds that inhibit the Assembly of the Perinucleolar Compartment; activity change (PNC), negative = inhibition, % at 10 µM; AID 2417, 2010; PC3M PTB-GFP, PNC prevalence imaging, 16 h; stronger effect = lower value; actives 3.1% (n = 140,000);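 active = readout at or below -70, meaning at least 70% loss of cells showing the perinucleolar compartment, a nuclear body marking cancer cells; inconclusive = readout between -30 and a set limit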;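 note: plate controls were DMSO wells for no effect and camptothecin positive control wells for full effect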
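PC3M cells stably expressing PTB-GFP, 750–1000 cells/well, treated 16 h at 37 °C with compound (23 nl of library stock), in duplicate. After paraformaldehyde fixation and Hoechst stain, imaged at 20x; PNC prevalence scored by image analysis.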
Active calls of the source: *; ? = inconclusive; . = no result given; [ ] = dose if it differs, or a comment. Most compounds without a hit are left out; they make up all but 3.3% or so of the library. Unless noted, calls come from the whole dose curve; as a rule, active = well fitted curve in the direction sought with a large enough effect; inconclusive = small, poorly fitted or top-dose-only effect, or another doubt; inactive = no such curve, though single readings can be large; an effect the other way counts as inactive or inconclusive.

SMILES	IMPase inh	HTT cytoprotect	HttQ103 aggreg	NPSR antagonist	ALOX12 inhib	PNC inhibitor
O=C(NNC(=O)c1cccnc1)NC12CC3CC(CC(C3)C1)C2	.	.	3%	0%	-1%	-81*
O=c1cc(-c2ccccc2Cl)oc2c([N+](=O)[O-])ccc(O)c12	.	-32%	.	.	5%[0.00818 µM]	.
COC(=O)C1C(=O)C2=C(CC1C)NC(C)=C(C(=O)OC1CCCCC1)C2c1ccc(N(C)C)cc1 (stereo not drawn)	-7	-1%[10 µM]	-21%	-27%[46.1 µM]	-9%	-100*
CCSCCc1nnc(NC(=O)Nc2cccc(C(F)(F)F)c2)s1	8	-11%[1.9 µM]	11µM*	-36%	2%	17
O=C(Nc1ncc([N+](=O)[O-])s1)c1cccc([N+](=O)[O-])c1	.	-6%[10 µM]	10%[9.22 µM]	5µM*	.	.
Cc1cc(C)nc(SCC(=O)Nc2ncc(Cc3ccc(Cl)c(Cl)c3)s2)n1	.	.	-7%	-42%	3%	-113*
CC(=O)Oc1ccc(/C=C/C(=O)CC2OC(Oc3cc(OC(C)=O)c4c(c3)O[C@@H](c3ccc(OC(C)=O)cc3)CC4=O)C(OC(C)=O)C(OC(C)=O)C2OC(C)=O)cc1 (stereo partly drawn)	-5	0%[1.9 µM]	.	.	-3%	.
COc1cccc(Cn2c(=O)c(-c3cccs3)nc3cnc(Nc4cccc(OC)c4)nc32)c1	.	-36%	.	.	-12%	.
CC(C)S(=O)(=O)CC(=O)c1ccc(Cl)cc1	.	11%	0%	10%	.	.
COc1ccc(CCNC(=S)NC(=O)c2ccccc2)cc1C	.	19%[10 µM]	3%[9.22 µM]	1%	.	.
CC1(C)CC(=O)C2=C(C1)N(c1cccc(Cl)c1)C(=O)NC2(C(F)(F)F)C(F)(F)F	.	27%[10 µM]	?	-5%	1%	-80*
O=C(c1ccc2snnc2c1)N1CCCCC1	-2	4%[10 µM]	12%	-18%[46.1 µM]	6%	-100*
COc1cc2c(c(OC)c1)C(c1cc(OC)c(OC)c(OC)c1)CC(=O)N2 (stereo not drawn)	-1	.	.	.	.	.
CC(C)n1nnc2cc(C(=O)O)ccc21	.	-41%	.	.	0%[0.00818 µM]	.
CC(C)(C)OC(=O)N1CC=C2C(C#N)=C(N)C(C#N)(C#N)[C@H](c3cccnc3)[C@H]2C1	13	24%[10 µM]	21%	-3%[46.1 µM]	3%	?
CC(C)(C)C1C/C(=C/c2ccccn2)C(=O)/C(=C/c2ccccn2)C1 (stereo not drawn)	.	-164%	?	2µM*	.	.
Nc1nonc1C(=O)NCCNS(=O)(=O)c1ccc(Br)cc1	3	-5%[10 µM]	0%	1%[46.1 µM]	1%	-90*
CCn1c(/C=C/c2c[nH]c3ccccc23)nc2ccccc2c1=O	.	11%[10 µM]	-8%[9.22 µM]	-12%	.	.
O=S(=O)(c1cccs1)N1CCCc2cccc(O)c21	0	-15%	11µM*	3%[46.1 µM]	-5%	?
O=C(CSc1c2c(nc3ccc(Cl)cc13)CCCC2)N1CCN(C(=O)c2ccco2)CC1	.	20µM*	.	.	.	.
COc1cc2c(C=O)c3c4c(cc(OC)c(OC)c4c2cc1OC)CCN3C	8	-12%[1.9 µM]	.	.	?	.
Cc1cc(N2CCN(C(=O)OC(C)(C)C)CC2)n2ncnc2n1	7	11%[10 µM]	-27%	-5%[46.1 µM]	-10%	-88*
CCCCCCCCNc1ncnc2ccccc12	8	-8%	.	?	-13%	17
OC(CNc1ccccc1)COc1ccc(OCC(O)CNc2ccccc2)cc1 (stereo not drawn)	?	-75%	11µM*	-8%[46.1 µM]	-4%	?
O=C(NCN1C(=O)C2C3C=CC(C3)C2C1=O)Nc1nccs1 (stereo not drawn)	-4	17%[10 µM]	6%	-5%[46.1 µM]	1%	-100*
SMILES	IMPase inh	HTT cytoprotect	HttQ103 aggreg	NPSR antagonist	ALOX12 inhib	PNC inhibitor
O=C(/C=C/c1ccccc1Cl)c1ccc(O)cc1	.	2%[10 µM]	-9%[9.22 µM]	7%	.	.
Cc1ccc(Nc2c(-c3ccccn3)nc3ccc(C)cn23)cc1	.	-44%[10 µM]	11µM*	10µM*	.	.
Clc1ccc2nnnc(-c3ccccc3)c2c1	.	.	?	0%	-4%	-98*
Cc1ccc(N(CC(=O)NCCSc2ccccc2)S(=O)(=O)c2ccc(F)cc2)cc1	3	.	.	.	.	.
CC(=O)c1cccc(NS(=O)(=O)c2c(C)n[nH]c2C)c1	2	-11%	18%	-15%[46.1 µM]	-5%	?
CCOc1ccc(N2C(=O)Nc3ccccc3C2(O)C(=O)NCc2ccc(OC)cc2)cc1 (stereo not drawn)	.	16%[10 µM]	0.71µM*	6%	.	.
Cc1cc(Cl)ccc1OCC(=O)NCc1ccncc1	-12	-10%	-21%	3%[46.1 µM]	1%	72
CNc1ccccc(-c2ccc3cc4c(cc3n2)OCO4)c1=O	.	.	25%	-24%	-2%	-109*
O=C(CC1NCCNC1=O)Nc1ccc(Cl)c(Cl)c1 (stereo not drawn)	.	.	-8%	5%	-5%	38
C=C(C(=O)c1ccccc1)C(C)C(=C)C(=O)c1ccccc1	7	37%[1.9 µM]	33%[1.84 µM]	10µM*	-2%	-21
COc1ccc(NC(=O)CSc2nncn2C)cc1OC	16	20%[1.9 µM]	-10%	-10%[46.1 µM]	-1%	60
c1ccc(-c2nc3c([nH]2)CCc2nonc2-3)cc1	.	-20%	-22%	27%	.	.
Cc1nnsc1C(=O)N/N=C/c1ccc(OC(F)(F)F)cc1	.	13%[10 µM]	-2%	-10%	.	.
CCCCC(=O)O[C@]1(C(=O)CO)CCC2C3CCC4=CC(=O)CCC4(C)C3C(O)CC21C (stereo partly drawn)	.	-7%	5%	.	.	.
O=C(O)c1ccccc1Nc1ccccc1C(=O)O	1	-27%	5%	-7%[46.1 µM]	5%	?
CCOc1ccc(S(=O)(=O)Nc2cc(S(=O)(=O)N(CC)CC)ccc2N2CCCC2)cc1	.	3%[10 µM]	-10%	-33%	-2%	-121*
O=C(O)/C=C1\CCCc2ccccc2C1O (stereo not drawn)	.	1%	.	.	.	.
COC(=O)NC(/C=C/c1ccccc1)C(C(C)=O)C(=O)OC (stereo not drawn)	.	-19%	.	.	.	.
CCCCc1nc2c(c3c1C[C@H](C)OC3)CN(C(=O)N[C@@H](C)c1ccccc1)CC2	.	4%[10 µM]	.	.	2%[11.4 µM]	.
O=C(O)c1cc(-c2ccc(Cl)s2)nc2ccccc12	.	-75%	5%	6.3µM*	.	.
COc1ccc(CCNC(=O)c2nc3ncccn3n2)cc1OC	0	-5%[0.074 µM]	-8%	-7%[46.1 µM]	3%	-107*
Fc1cccc(-n2ncc(-c3nnnn3-c3ccccc3)c2C(F)(F)F)c1	5	3%[10 µM]	-8%	-11%	5%	-84*
Cc1ccc(/C=C2\C(=O)ON=C2c2ccccc2)o1	.	8%[10 µM]	3%[9.22 µM]	-10%	.	.
